# Test results taken from the supplement of paper PMC10849652.
# The full data set covers some 7,900 targets. This sample favours those with a hit. About 0.6% of all pairs of compound and target were hits.
# Compound: CN1CCC(CNc2ccc3ncc(-c4cccc(OC(F)(F)F)c4)n3n2)CC1
# Assay: log2 fold change, soluble protein after heating vs DMSO (PISA); higher = thermal stabilisation; K562 cells, 10 uM, 30 min; active = over 0.2 and 3.5 SD of the protein, either way, in both replicates (recomputed)
# How it was run: (§1)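 Aliquots of K562 cells (2×10^6 cells/mL) treated with 10 μM compound for 30 min were heated for 3 min over 48°C-58°C. After pooling and extraction in PBS with 0.5% NP-40 at 4°C, soluble protein from a 21,000xg, 90 min spin was quantified by TMTpro 16plex LC-MS/MS with channel sums equalised. Thermal stability is expressed against control samples, from duplicates, as a log2 fold change.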
# Sequence of UniProt P35580 (P35580 whole entry, looked up): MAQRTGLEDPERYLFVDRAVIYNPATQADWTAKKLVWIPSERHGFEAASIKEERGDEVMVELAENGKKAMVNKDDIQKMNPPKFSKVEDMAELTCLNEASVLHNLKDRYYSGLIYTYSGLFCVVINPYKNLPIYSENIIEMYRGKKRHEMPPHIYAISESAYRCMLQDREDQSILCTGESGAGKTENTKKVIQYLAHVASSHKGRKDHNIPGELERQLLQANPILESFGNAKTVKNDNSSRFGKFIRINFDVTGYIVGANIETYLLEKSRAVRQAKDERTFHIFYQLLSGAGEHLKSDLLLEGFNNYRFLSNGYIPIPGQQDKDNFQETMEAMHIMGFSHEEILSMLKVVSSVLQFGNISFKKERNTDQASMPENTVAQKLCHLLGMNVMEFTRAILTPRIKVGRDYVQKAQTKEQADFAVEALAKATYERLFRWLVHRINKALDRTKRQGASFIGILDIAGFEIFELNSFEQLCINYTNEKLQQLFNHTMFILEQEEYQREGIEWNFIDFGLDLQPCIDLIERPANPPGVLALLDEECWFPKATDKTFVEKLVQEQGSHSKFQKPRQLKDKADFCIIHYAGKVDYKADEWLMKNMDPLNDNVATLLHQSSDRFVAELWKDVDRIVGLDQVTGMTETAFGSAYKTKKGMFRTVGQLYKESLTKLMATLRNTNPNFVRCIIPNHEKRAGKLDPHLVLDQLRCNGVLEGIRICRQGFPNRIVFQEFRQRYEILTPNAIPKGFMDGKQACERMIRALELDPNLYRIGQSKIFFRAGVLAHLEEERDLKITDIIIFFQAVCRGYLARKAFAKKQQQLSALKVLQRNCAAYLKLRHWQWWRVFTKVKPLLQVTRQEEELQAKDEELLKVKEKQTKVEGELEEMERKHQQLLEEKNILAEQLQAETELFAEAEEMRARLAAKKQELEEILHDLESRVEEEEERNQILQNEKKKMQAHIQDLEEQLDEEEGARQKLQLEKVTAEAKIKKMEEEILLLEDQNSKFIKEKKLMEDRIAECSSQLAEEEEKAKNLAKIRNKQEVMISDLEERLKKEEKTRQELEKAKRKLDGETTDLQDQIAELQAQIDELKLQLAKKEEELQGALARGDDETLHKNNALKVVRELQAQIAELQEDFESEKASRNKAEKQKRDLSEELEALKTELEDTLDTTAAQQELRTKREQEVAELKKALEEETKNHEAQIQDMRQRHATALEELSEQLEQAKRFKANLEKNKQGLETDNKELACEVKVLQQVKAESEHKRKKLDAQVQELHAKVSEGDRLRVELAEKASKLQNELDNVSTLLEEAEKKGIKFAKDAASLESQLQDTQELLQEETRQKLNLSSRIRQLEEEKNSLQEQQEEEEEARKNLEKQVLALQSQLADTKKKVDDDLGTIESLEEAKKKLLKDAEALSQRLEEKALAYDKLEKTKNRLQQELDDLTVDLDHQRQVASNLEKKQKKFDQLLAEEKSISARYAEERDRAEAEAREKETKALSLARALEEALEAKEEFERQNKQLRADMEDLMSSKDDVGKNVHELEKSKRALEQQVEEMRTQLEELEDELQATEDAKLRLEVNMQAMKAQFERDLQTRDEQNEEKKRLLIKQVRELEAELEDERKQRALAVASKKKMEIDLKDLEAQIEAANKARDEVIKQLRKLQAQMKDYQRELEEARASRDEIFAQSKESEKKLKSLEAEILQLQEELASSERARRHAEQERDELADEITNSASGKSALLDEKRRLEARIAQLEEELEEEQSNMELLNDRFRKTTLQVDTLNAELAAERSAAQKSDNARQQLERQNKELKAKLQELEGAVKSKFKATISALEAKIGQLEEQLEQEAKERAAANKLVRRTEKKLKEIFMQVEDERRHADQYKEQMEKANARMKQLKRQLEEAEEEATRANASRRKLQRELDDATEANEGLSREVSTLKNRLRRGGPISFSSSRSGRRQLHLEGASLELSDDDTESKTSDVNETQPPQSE
# Sequence of UniProt O00483 (O00483 whole entry, looked up): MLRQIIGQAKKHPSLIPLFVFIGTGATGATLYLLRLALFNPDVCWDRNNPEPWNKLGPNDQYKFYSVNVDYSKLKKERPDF
# Sequence of UniProt Q9BW27 (Q9BW27 whole entry, looked up): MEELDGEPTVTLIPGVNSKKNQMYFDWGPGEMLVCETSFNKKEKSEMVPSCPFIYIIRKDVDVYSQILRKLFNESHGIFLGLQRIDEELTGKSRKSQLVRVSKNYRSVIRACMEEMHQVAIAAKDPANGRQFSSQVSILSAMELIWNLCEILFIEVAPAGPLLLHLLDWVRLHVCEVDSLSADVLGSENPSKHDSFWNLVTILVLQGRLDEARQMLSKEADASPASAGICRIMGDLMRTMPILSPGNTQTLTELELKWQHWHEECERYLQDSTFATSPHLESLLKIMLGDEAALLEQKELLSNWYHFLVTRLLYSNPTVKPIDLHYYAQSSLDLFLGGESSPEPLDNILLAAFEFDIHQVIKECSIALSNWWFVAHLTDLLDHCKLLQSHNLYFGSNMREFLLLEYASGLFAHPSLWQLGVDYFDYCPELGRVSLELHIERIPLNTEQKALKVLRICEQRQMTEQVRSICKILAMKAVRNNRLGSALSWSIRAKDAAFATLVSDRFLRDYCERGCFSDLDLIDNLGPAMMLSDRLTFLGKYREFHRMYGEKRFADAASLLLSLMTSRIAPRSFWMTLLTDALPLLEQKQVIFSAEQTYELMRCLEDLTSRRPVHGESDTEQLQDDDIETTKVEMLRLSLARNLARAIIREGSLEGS
# Sequence of UniProt P68402 (P68402 whole entry, looked up): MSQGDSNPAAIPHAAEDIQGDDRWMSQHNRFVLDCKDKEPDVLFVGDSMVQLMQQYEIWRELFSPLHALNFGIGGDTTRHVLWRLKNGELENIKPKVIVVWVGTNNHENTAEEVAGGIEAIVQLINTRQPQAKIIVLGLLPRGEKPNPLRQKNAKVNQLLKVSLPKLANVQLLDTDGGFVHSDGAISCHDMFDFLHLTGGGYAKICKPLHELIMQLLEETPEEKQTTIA
# Sequence of UniProt Q9BUK6 (Q9BUK6 whole entry, looked up): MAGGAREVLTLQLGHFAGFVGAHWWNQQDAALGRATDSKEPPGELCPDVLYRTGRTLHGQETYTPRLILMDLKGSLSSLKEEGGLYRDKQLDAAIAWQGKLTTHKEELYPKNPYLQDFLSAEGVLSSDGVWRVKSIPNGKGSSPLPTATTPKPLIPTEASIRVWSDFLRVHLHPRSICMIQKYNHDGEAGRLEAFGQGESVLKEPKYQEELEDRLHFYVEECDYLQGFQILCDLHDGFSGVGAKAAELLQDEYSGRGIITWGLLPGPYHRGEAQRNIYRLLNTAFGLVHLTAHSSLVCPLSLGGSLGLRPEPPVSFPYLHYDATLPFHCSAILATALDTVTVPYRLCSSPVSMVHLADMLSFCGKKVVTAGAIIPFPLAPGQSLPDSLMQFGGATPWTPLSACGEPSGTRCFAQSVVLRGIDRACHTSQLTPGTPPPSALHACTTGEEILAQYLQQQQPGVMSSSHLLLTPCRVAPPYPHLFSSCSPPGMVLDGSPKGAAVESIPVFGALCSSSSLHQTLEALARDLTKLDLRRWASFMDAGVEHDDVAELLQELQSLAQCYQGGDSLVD
# Sequence of UniProt Q7L1V2 (Q7L1V2 whole entry, looked up): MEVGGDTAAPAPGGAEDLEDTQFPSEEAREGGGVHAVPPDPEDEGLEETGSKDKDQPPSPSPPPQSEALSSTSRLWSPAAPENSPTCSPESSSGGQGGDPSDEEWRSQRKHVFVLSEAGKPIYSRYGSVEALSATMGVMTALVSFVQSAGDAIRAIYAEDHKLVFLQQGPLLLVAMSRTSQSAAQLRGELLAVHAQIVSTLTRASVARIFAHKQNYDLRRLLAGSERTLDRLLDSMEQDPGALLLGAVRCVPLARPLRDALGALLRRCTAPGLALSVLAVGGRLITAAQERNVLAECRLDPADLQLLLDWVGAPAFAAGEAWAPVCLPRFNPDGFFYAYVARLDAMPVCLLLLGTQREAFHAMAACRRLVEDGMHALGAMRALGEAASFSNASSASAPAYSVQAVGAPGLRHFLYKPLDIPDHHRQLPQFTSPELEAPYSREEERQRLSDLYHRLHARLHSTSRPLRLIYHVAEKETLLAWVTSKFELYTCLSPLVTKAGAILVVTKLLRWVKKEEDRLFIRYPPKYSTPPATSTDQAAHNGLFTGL
# Sequence of UniProt Q13952 (Q13952 whole entry, looked up): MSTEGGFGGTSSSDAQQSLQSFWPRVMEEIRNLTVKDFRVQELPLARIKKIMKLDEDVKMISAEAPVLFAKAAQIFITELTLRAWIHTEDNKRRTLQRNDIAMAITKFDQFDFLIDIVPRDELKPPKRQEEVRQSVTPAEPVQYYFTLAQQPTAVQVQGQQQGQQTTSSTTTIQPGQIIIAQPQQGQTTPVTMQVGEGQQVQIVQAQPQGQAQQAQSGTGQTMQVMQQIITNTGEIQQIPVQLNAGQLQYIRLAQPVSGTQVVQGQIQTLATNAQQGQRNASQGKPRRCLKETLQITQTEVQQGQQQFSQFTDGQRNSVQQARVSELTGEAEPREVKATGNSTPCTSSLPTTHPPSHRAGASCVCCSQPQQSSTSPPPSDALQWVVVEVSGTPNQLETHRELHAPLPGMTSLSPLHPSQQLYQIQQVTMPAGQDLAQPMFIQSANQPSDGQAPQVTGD
# Sequence of UniProt Q8WVJ2 (Q8WVJ2 whole entry, looked up): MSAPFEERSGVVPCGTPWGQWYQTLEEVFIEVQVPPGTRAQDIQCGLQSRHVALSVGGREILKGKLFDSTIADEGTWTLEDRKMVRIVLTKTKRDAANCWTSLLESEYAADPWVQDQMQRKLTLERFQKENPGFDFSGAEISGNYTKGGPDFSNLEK
# Sequence of UniProt Q99747 (Q99747 whole entry, looked up): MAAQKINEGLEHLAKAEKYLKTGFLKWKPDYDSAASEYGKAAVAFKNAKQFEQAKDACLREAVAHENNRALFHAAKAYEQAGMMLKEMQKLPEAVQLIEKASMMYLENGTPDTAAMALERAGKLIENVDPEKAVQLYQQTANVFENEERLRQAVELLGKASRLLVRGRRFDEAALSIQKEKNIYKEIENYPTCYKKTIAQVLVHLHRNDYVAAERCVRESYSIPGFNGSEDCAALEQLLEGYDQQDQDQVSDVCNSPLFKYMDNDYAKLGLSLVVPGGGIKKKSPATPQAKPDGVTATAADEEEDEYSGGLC
row,Target,log2 fold change
1,NUDCD2 (UniProt Q8WVJ2),-0.291 (inactive)
2,"NA, A0A096LPI6",0.016 (inactive)
3,NAP1L1 (UniProt P55209),-0.038 (inactive)
4,NCL (UniProt P19338),0.293 (inactive)
5,NUP107 (UniProt P57740),0.628 (active)
6,MRPL46 (UniProt Q9H2W6),0.12 (inactive)
7,MRPS22 (UniProt P82650),0.103 (inactive)
8,MSTO1 (UniProt Q9BUK6),-0.185 (inactive)
9,NOL11 (UniProt Q9H8H0),0.126 (inactive)
10,NFYC (UniProt Q13952),0 (inactive)
11,MTMR14 (UniProt Q8NCE2),-0.039 (inactive)
12,NISCH (UniProt Q9Y2I1),-0.518 (active)
13,NAPG (UniProt Q99747),-0.028 (inactive)
14,NDUFA4 (UniProt O00483),0.101 (inactive)
15,NUMB (UniProt P49757),-0.202 (inactive)
16,MRPS18B (UniProt Q9Y676),-0.087 (inactive)
17,NUP85 (UniProt Q9BW27),-0.045 (inactive)
18,MTHFD1 (UniProt P11586),0.004 (inactive)
19,NOSIP (UniProt Q9Y314),0.097 (inactive)
20,NECTIN2 (UniProt Q92692),0.138 (inactive)

row,Target,log2 fold change
1,NUP205 (UniProt Q92621),-0.233 (active)
2,NFATC2IP (UniProt Q8NCF5),-0.103 (inactive)
3,NRF1 isoform 4 (UniProt Q16656),0.037 (inactive)
4,MRPS12 (UniProt O15235),-0.014 (inactive)
5,MON1B (UniProt Q7L1V2),-0.377 (active)
6,NEMP1 (UniProt O14524),-0.106 (inactive)
7,NDUFAF6 (UniProt Q330K2),-0.721 (active)
8,NFATC3 (UniProt Q12968),0.039 (inactive)
9,MRPS15 (UniProt P82914),0.042 (inactive)
10,NUP160 (UniProt Q12769),0.014 (inactive)
11,NEU1 (UniProt Q99519),-0.079 (inactive)
12,OGFR (UniProt Q9NZT2),-0.134 (inactive)
13,NBN (UniProt O60934),-0.116 (inactive)
14,MYH10 isoform 3 (UniProt P35580),-0.077 (inactive)
15,MRPS24 (UniProt Q96EL2),0.07 (inactive)
16,NOP2 isoform 4 (UniProt P46087),0.494 (inactive)
17,NEDD4 isoform 4 (UniProt P46934),0.049 (inactive)
18,NOLC1 isoform 2 (UniProt Q14978),-0.112 (inactive)
19,PAFAH1B2 (UniProt P68402),-0.016 (inactive)

# Compound: CN1CCN(CCOc2cc(OC3CCOCC3)c3c(Nc4c(Cl)ccc5c4OCO5)ncnc3c2)CC1 [saracatinib]
# Assay: as above
# How it was run: as §1
row,Target,log2 fold change
1,NUDCD2 (UniProt Q8WVJ2),-0.115 (inactive)
2,"NA, A0A096LPI6",0.05 (inactive)
3,NAP1L1 (UniProt P55209),0.042 (inactive)
4,NCL (UniProt P19338),-0.111 (inactive)
5,NUP107 (UniProt P57740),-0.017 (inactive)
6,MRPL46 (UniProt Q9H2W6),-0.071 (inactive)
7,MRPS22 (UniProt P82650),-0.098 (inactive)
8,MSTO1 (UniProt Q9BUK6),0.047 (inactive)
9,NOL11 (UniProt Q9H8H0),0.093 (inactive)
10,NFYC (UniProt Q13952),0.011 (inactive)
11,MTMR14 (UniProt Q8NCE2),-0.037 (inactive)
12,NISCH (UniProt Q9Y2I1),-0.037 (inactive)
13,NAPG (UniProt Q99747),-0.028 (inactive)
14,NDUFA4 (UniProt O00483),0.021 (inactive)
15,NUMB (UniProt P49757),0.033 (inactive)
16,MRPS18B (UniProt Q9Y676),-0.038 (inactive)
17,NUP85 (UniProt Q9BW27),0.027 (inactive)
18,MTHFD1 (UniProt P11586),0.004 (inactive)
19,NOSIP (UniProt Q9Y314),-0.045 (inactive)
20,NECTIN2 (UniProt Q92692),0.021 (inactive)

row,Target,log2 fold change
1,NUP205 (UniProt Q92621),-0.003 (inactive)
2,NFATC2IP (UniProt Q8NCF5),0.065 (inactive)
3,NRF1 isoform 4 (UniProt Q16656),0.102 (inactive)
4,MRPS12 (UniProt O15235),-0.19 (inactive)
5,MON1B (UniProt Q7L1V2),0.005 (inactive)
6,NEMP1 (UniProt O14524),-0.001 (inactive)
7,NDUFAF6 (UniProt Q330K2),-0.071 (inactive)
8,NFATC3 (UniProt Q12968),-0.003 (inactive)
9,MRPS15 (UniProt P82914),-0.134 (inactive)
10,NUP160 (UniProt Q12769),0.155 (inactive)
11,NEU1 (UniProt Q99519),-0.044 (inactive)
12,OGFR (UniProt Q9NZT2),-0.044 (inactive)
13,NBN (UniProt O60934),-0.008 (inactive)
14,MYH10 isoform 3 (UniProt P35580),0.019 (inactive)
15,MRPS24 (UniProt Q96EL2),-0.153 (inactive)
16,NOP2 isoform 4 (UniProt P46087),-0.09 (inactive)
17,NEDD4 isoform 4 (UniProt P46934),0.116 (inactive)
18,NOLC1 isoform 2 (UniProt Q14978),-0.007 (inactive)
19,PAFAH1B2 (UniProt P68402),-0.016 (inactive)
